# Test results published in ChEMBL document CHEMBL4513216, “Probing the Open Global Health Chemical Diversity Library for Multistage-Active Starting Points for Next-Generation Antimalarials” (ACS Infect Dis, 2020).
# The whole screen tested about 69,000 compounds, of which about 8,600 (12%) showed an effect of 50% or more. Shown is part of a subset that was picked to be rich in strong results.
# System: Plasmodium berghei
# Assay: Screen against P. berghei liver stage (PbLuc), transformed with Luciferase, at 10uM
# Type: functional, HepG2
# Details: tested at 10 uM
row,SMILES,INHIBITION [%]
1,Cc1cc(O)c(OCC(=O)Nc2nccs2)cn1,-18
2,Cc1ccc(-c2noc(C3CCN3C(=O)c3ccc(=O)[nH]n3)n2)s1 (stereo unspecified),4.505
3,COCCNC(=O)c1cc(S(=O)(=O)N2CCCCC2)cs1,-4.86
4,Cc1csc(CN2CCn3c(COc4cccnc4)cnc3C2C)n1 (stereo unspecified),31.2
5,CS(=O)(=O)CCN(CCc1cccc(F)c1)C1CC1,30.9
6,O=C(Cn1cccn1)Nc1ccc(N2CCCCC2)cc1,50.2
7,COc1cc(Oc2ccc(C#N)cn2)ccc1CN1CCCC1,82.9
8,CCOCC1CN(CC2CCC2)Cc2nnn(CC3CC3)c21 (stereo unspecified),44.4
9,CCn1ncc2c1CN(C(=O)Cc1cccs1)CC2COC (stereo unspecified),-27.9
10,CC(=O)Nc1c(C)noc1C=Cc1ccc(S(=O)(=O)NC2CC2)cc1,47.2
11,CCS(=O)(=O)N1CCCN(CCCOC)CC1,63
12,Cc1nc(CN(C)C2CCN(CCC(=O)N3CCOCC3)C2)no1 (stereo unspecified),51.1
13,Cc1noc(C)c1CN1C[C@@H]2COC[C@@H](CC(=O)N3CCCCO3)[C@@H]2C1,41.6
14,O=C(c1ccncc1)N1C[C@@H](OCc2cccnc2)[C@H]2OCCC[C@H]21,10.6
15,O=C(c1ccc2[nH]ccc2c1)N1CCCSCC1CN1CCCC1 (stereo unspecified),59.8
16,Nc1cncc(C(=O)N2Cc3ccccc3OC3(CCOCC3)C2)c1,22
17,CS(=O)(=O)NCc1cccc(COC2CCCCC2)c1,9.63
18,C1CCC(CNC2CCSCC2)(N2CCOCC2)CC1,51.1
19,O=C(Cc1ccsc1)N1CCCCC1c1ccn2ccnc2n1 (stereo unspecified),47.1
20,O=C(NCc1ccco1)[C@H]1C[C@@H]2CCN(c3ncccn3)C[C@H]2O1,9.51
21,CCN(CCO)C[C@@H]1CN(c2cc(C(F)(F)F)cc(C)n2)C[C@@H]1CO,12.9
22,Cn1ccc(N2CCCC(NC(=O)c3ccsc3)C2=O)n1 (stereo unspecified),72.5
23,COc1ccc(C(C)Nc2ncnc3c2NC(=O)CN3)cc1 (stereo unspecified),8.49
24,CCC(Nc1nc(C)nc2onc(C)c12)c1nc(C)c(C)s1 (stereo unspecified),70

row,SMILES,INHIBITION [%]
1,Cc1cccc(-c2noc([C@@H]3C[C@@H](O)CN3CC3CCCCC3)n2)c1,-27.5
2,Cc1noc([C@H]2C[C@@H]3CCN(CC4CCOCC4)C[C@H]3O2)n1,27.7
3,O=C(CCC1CCCCC1)NCc1nnc2ccccn12,-18.7
4,CN(Cc1cc(C[C@@H]2C[C@H](N)C2(C)C)no1)c1ccccc1,54.3
5,O=C(COC1CCCC1)NCCCn1nc2ccccn2c1=O,-24.6
6,CN(C)S(=O)(=O)N1CCC2(CC1)CC(OCC1CC1)CO2 (stereo unspecified),28.2
7,CCOC(=O)NCCC(O)c1ccoc1 (stereo unspecified),52.1
8,NCCN1C(=O)CC[C@H]2CN(Cc3ccc4occc4c3)CC[C@H]21,30.3
9,CN(C)C(=O)c1cccc(CN2CCOC(Cn3cccn3)C2)c1 (stereo unspecified),-2.33
10,CN(C)C[C@@H]1CCC[C@@H]2CN(c3nccc(C(F)(F)F)n3)C[C@@H]21,-3.58
11,O=C(c1ccsc1)N1CC[C@@H](N2CCOCC2)[C@@H]1Cc1ccccc1,-2.72
12,Cc1noc(C)c1C(=O)N1CCCC(c2cc(C(F)(F)F)[nH]n2)C1 (stereo unspecified),-27.9
13,COCCN1CCc2c(CNC(=O)c3nccn3C)cncc2C1,43.9
14,Cn1cc(CN2CCC3(CC2)CC(c2ccncc2)C(=O)N3)cn1 (stereo unspecified),36.4
15,O=C(c1ccc(=O)[nH]n1)N1CCCC(O)(CN2CCC(F)(F)CC2)CC1 (stereo unspecified),-18.8
16,N#Cc1ccc(Cl)cc1NCC1CC1,47.7
17,COCc1nc(CNc2cc(C)nc(-c3ccccc3)n2)no1,-7.81
18,COCCN1CCC(NC(=O)C/C=C/c2ccc(C(C)C)cc2)CC1,61.1
19,CC(NC(N)=O)C(=O)N(C)CCCc1cc(-c2ccccc2)no1 (stereo unspecified),0.375
20,CC[C@H]1N(CC2CCOCC2)CCC[C@]12CCC(=O)N2,27.5
21,CN1CCC(c2n[nH]c3ncccc23)C1 (stereo unspecified),-10.5
22,CCN(Cc1ccoc1)C(=O)C1CCN(C(=O)OC(C)(C)C)C1 (stereo unspecified),-12.4
23,Cc1nn(C)c(C)c1CC(=O)NCc1cccnc1N1CCOCC1,1.48
24,Cc1ccc(CN2CCCC3(COCCN(Cc4c[nH]nn4)C3)C2)o1 (stereo unspecified),30.5

row,SMILES,INHIBITION [%]
1,Cc1ccc(CN2C[C@@H]3CCCO[C@@H]3[C@H](N(C)Cc3ccco3)C2)s1,-15.1
2,Cc1nc(C)n(CC2CN(CCCOc3ccc(F)cc3)CCO2)n1 (stereo unspecified),25.6
3,CN(C)C(=O)c1ccc(C2CCCN2C(=O)c2ccccc2N(C)C)s1 (stereo unspecified),39.1
4,Cn1cc(-c2cnc(N3CCOCC3)nc2)cc1C(=O)NCCC#N,47.4
5,COc1cc(N2C[C@H]3CN(CCN4CCCC4)C(=O)[C@H]3C2)ncn1,17.2
6,Cc1ccnc(N2CCN(Cc3ccccc3)CC(O)C2)c1 (stereo unspecified),43.9
7,CCc1nc(C)c(C(=O)NCCNc2ncccc2C#N)s1,2.3
8,Cn1ccnc1C(=O)NC[C@@H]1OC[C@H]2CN(S(C)(=O)=O)CC[C@H]21,64.7
9,O=S(=O)(N1CCCC1)N1CCc2sccc2C1,82.4
10,CS(=O)(=O)NCC(=O)NC1CCCN(c2ccccn2)C1 (stereo unspecified),7.605
11,CCOc1ccc(NC(=O)N(CCN(C)C)C(C)c2ccncc2)cc1 (stereo unspecified),14.3
12,Cc1c(C(=O)N2CCCC(C(=O)c3nccn3C)C2)c[nH]c(=O)c1C#N (stereo unspecified),25.1
13,Cc1noc(CN(C)CC2CCCN(CCc3ccc(Cl)cc3)C2)n1 (stereo unspecified),58.5
14,CC(C)c1nc(CN2CCN(C(=O)OC(C)(C)C)C(C)C2)no1 (stereo unspecified),-9.35
15,CCC1=N[C@@]2(CC[C@@H]3CN(C(=O)NCc4ccccc4C)C[C@@H]32)C(=O)N1,70.7
16,CNC(=O)c1n[nH]c2c1C(c1cccc3[nH]ccc13)CC(=O)N2 (stereo unspecified),24.4
17,CNc1cncc(C2CCCN2Cc2cccc(C)n2)n1 (stereo unspecified),45.6
18,COc1ccccc1C(C)(C)NC(=O)NCCC(=O)NC1CCCC1,19.7
19,Cc1cc(C(=O)NS(=O)(=O)Cc2ccon2)c(C)o1,44.2
20,N#Cc1cccnc1N1CCCN(C(=O)CCn2cccn2)CC1,29.2
21,COCC1c2c(cnn2C)CCN1Cc1cccc(C)c1 (stereo unspecified),26.3
22,Cc1cccc(CC(=O)N2CCCCC2CN)c1 (stereo unspecified),8.13
23,CN(C)c1ccc(CNC(=O)c2ccc(Cl)cc2F)cc1,14.2
